Inconclusive results are not listed. A number with no mark means an inactive call. Active and inactive are the calls of the source. The call rests on the fitted dose curve; in most records, active means well fitted cell-killing curve with a large enough effect in the repeat runs; inconclusive means weak or mixed curves, or effect the other way; inactive means flat fitted curve, though single readings scatter.
assay: qHTS RealTime-Glo MT Cell Viability Assay in HEK293 cells - 40 hour (AID 1224874); conditions: RealTime-Glo luminescence; max response: stronger effect = lower value; further: nearly all actives have a fitted effect of over 50% in size
Source text: U.S. Tox21 Program National Center for Advancing Translational Sciences [NCATS] NIH Chemical Genomics Center [NCGC] U.S. Environmental Protection Agency [EPA] National Institutes of Environmental Health Sciences [NIEHS] National Toxicology Program [NTP] U.S. Food and Drug Administration [FDA] Tox21 Assay Overview: Measure of cell viability is critical in the cell-base assay. Analysis of cell viability is necessary for the characterization of cell responses to cytotoxic drugs and environmental stress. A RealTime-Glo MT Cell Viability Assay to monitor cell viability in real time of continues cell culture during 40 hours of compound treatment was used to screen Tox21 10K library compounds in Hek293 cells. The RealTime-Glo MT Cell Viability Assay is a nonlytic, homogeneous, bioluminescent method to measure cell viability in real time using a simple, plate-based method. The assay involves adding NanoLuc luciferase and a cell-permeant prosubstrate to cells in culture. Viable cells reduce the proprietary prosubstrate to generate a substrate for NanoLuc luciferase. This substrate diffuses from cells into the surrounding culture medium, where it is rapidly used by the NanoLuc Enzyme to produce a luminescent signal. The signal correlates with the number of viable cells, making the assay well suited for cytotoxicity studies.
Tox21 Assay Protocol Summary: The mixture of Hek293 cell suspension and reagents were dispensed at 600cells/6 ul/well in 1536-well tissue culture treated black solid bottom plates using a Multidrop dispenser. After the assay plates were incubated at a 37 C/5% CO2 incubator for 5 hours, 23 nL of compounds dissolved in DMSO, positive and negative controls was transferred to the assay plate by a pintool work station. The plates were incubated at 37 C for 40 hours. The luminescence intensity were measured at 0h, 8h, 16h, 24h, 32h and 40h time points using ViewLux plate reader during compound treatment.
On the % scale 0 is the no-effect control and ±100 the full control effect; potency means the concentration at half of the fitted maximal effect.

Row | SMILES | max response [%] | Potency
1 | O=C(CS)OCCOC(=O)CS | 0.141 | 
2 | C[Si]1(C)O[Si](C)(C)O[Si](C)(C)O1 | 0.932 | 
3 | O=C(CCCN1CCN(c2ccc(F)cc2)CC1)NC1c2ccccc2CSc2ccccc21 (stereo not given) |  | 16.9 µM (active)
4 | CC#N | 1.57 | 
5 | CNC(=O)N(c1ccccc1)c1ccccc1 | 10.9 | 
6 | CCCCCCCCCCCC(=O)[O][Sn]([CH2]CCC)([CH2]CCC)[O]C(=O)CCCCCCCCCCC |  | 7.56 µM (active)
7 | NC(=O)Nc1ccc(Cl)cc1 | -8.17 | 
8 | CCCCC(=O)O[C@]1(C(=O)CO)CC[C@H]2[C@@H]3CCC4=CC(=O)CC[C@]4(C)[C@H]3[C@@H](O)C[C@@]21C | -24 | 
9 | CN(C)C(=O)Nc1ccc(Oc2ccc(Cl)cc2)cc1 |  | 34.7 µM (active)
10 | CCC(C)=O | 15.5 | 
11 | O=C(c1ccc(O)cc1)c1ccc(Cl)cc1 |  | 25.1 µM (active)
12 | C=CC(C)(O)CCCC(C)CCCC(C)CCCC(C)C (stereo not given) | 6.13 | 
13 | CCCCN(CCCC)C(=S)SSC(=S)N(CCCC)CCCC |  | 38.5 µM (active)
14 | O=C(N[C@@H](c1ccccc1)[C@@H]1CCCCN1)c1cccc(C(F)(F)F)c1Cl |  | 24.5 µM (active)
15 | C/C(=N/NC(=O)c1ccncc1)C(=O)O | 0.452 | 
16 | CC(C)(C)C(=O)O | 6.48 | 
17 | COC(=O)c1cc(Cl)ccc1NS(=O)(=O)C(F)(F)F | 2.62 | 
18 | C/C=C/C=C/CCCCCCCO | -18.5 | 
19 | C1COCO1 | -1.05 | 
20 | CCCCCCCCCCOS(=O)(=O)O | -3.11 | 

Row | SMILES | max response [%] | Potency
21 | O=C(Nc1ccc([N+](=O)[O-])cc1)Nc1ccc([N+](=O)[O-])cc1 |  | 7.56 µM (active)
22 | CC(C)(CCl)c1ccccc1 | 4.77 | 
23 | O=C(/C=C/c1ccccc1)OCCCc1ccccc1 | -1.1 | 
24 | Cc1cc(C(=C2C=CC(=Nc3ccc(S(=O)(=O)O)cc3S(=O)(=O)O)C=C2)c2ccc(Nc3ccc(S(=O)(=O)O)cc3)cc2)ccc1N | -3.61 | 
25 | CC1CC(O)CC(C)(C)C1 (stereo not given) | -3.83 | 
26 | C/C=C(\C)C(=O)OCCC(C)CCC=C(C)C (stereo not given) | 5.27 | 
27 | Nc1c(I)cc(I)c(C(=O)N(CCC(=O)O)c2ccccc2)c1I | -10.8 | 
28 | COC(OC)(C(=O)c1ccccc1)c1ccccc1 | 1.09 | 
29 | CCC(C(=O)OCCN(CC)CC)c1ccccc1 (stereo not given) | 8.92 | 
30 | CN(C)CCOC1=Cc2ccccc2Sc2ccc(Cl)cc21 | -22.7 | 
31 | CC1(C)C(=O)N(Br)C(=O)N1Cl | 8.13 | 
32 | C=CC(=C)CCCC(C)(C)OC(C)=O | -7.82 | 
33 | C=CC(C)(C)CC(=O)OC |  | 1.55 µM (active)
34 | CCCCCCCC/C=C\CCCCCCCC(=O)OC(CO)CO | 0.119 | 
35 | COc1ccccc1N=Nc1c(S(=O)(=O)O)cc2cc(S(=O)(=O)O)cc(NC(C)=O)c2c1O | 1.04 | 
36 | CCN(Cc1cccc(S(=O)(=O)O)c1)c1ccc(C(=C2C=CC(=[N+](CC)Cc3cccc(S(=O)(=O)[O-])c3)C=C2)c2ccccc2)cc1 | 3.22 | 
37 | CNCCCC1c2ccccc2C=Cc2ccccc21 |  | 23.9 µM (active)
38 | CCCOC(=O)c1ccc(C(=O)OCCC)nc1 | 7.22 | 
39 | O=C(NCCCN1CCOCC1)c1ccc(Cl)cc1 | 7.84 | 
40 | Cc1cc2nc3ccc(=[N+](C)C)cc-3sc2cc1N |  | 2.13 µM (active)
